Activity calls are given as the source filed them. How the source made its calls: active means hit-call score of the fitted dose curve at least 0.9, where 1 is the maximum; inactive means score below 0.9.
Legend:
Conditions in all cases: mRNA level, 48 h; actives raise or lower the signal
[1] = read-out: Heat shock 70 kDa protein 1 (HSPA1A), gene 3303; assay: LTEA_HepaRG_HSPA1A: Life Technologies and Expression Analysis (LTEA) Assay for Heat shock 70 kDa protein 1 (HSPA1A) using HepaRG (AID 2283502)
Summary of the method: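 Cells were plated and cultured for 48 h, then switched to serum-free induction medium. Chemicals were added at eight half-log concentrations up to 100 uM for 48 h. RNA was then isolated and HSPA1A measured by qRT-PCR with bidirectional curve fitting against DMSO.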

[2] = read-out: Hypoxia-inducible factor 1-alpha (Homo sapiens) (UniProt Q16665); assay: LTEA_HepaRG_HIF1A: Life Technologies and Expression Analysis (LTEA) Assay for Hypoxia-inducible factor 1 (HIF1A) Trancription factor using HepaRG (AID 2283503)
Summary of the method: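 HIF1A transcript level read by qRT-PCR (ACTB, GAPDH, POLR2A normalization) after 48 h chemical exposure of HepaRG cultures. Eight half-log concentrations, top 100 uM, 0.5% DMSO vehicle, duplicates; bidirectional curve fit against DMSO baseline.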

[3] = read-out: 3-Hydroxy-3-Methylglutaryl-CoA Synthase 2 (HMGCS2), HMGCS2 (gene 3158); assay: LTEA_HepaRG_HMGCS2: Life Technologies and Expression Analysis (LTEA) Assay for 3-Hydroxy-3-Methylglutaryl-CoA Synthase 2 (HMGCS2) using HepaRG (AID 2283504)
Summary of the method: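 Differentiated human HepaRG cells were exposed in duplicate for 48 h in serum-free induction medium to eight concentrations (top 100 uM, half-log steps, 0.5% DMSO). HMGCS2 mRNA was quantified by TaqMan qRT-PCR, normalised to ACTB, GAPDH and POLR2A, then fitted bidirectionally against DMSO.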

HGF (gene 3082) = assay: LTEA_HepaRG_HGF: Life Technologies and Expression Analysis (LTEA) Assay for Hepatocyte Growth Facto (HGF) using HepaRG (AID 2283505)
Summary of the method: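 Differentiated human HepaRG cells in serum-free induction medium were exposed in duplicate for 48 h to eight concentrations (top 100 uM, half-log steps, 0.5% DMSO). HGF mRNA was quantified by qRT-PCR, normalized to ACTB, GAPDH and POLR2A.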

[4] = read-out: Insulin Like Growth Factor 1 (IGF1), IGF1 (gene 3479); assay: LTEA_HepaRG_IGF1: Life Technologies and Expression Analysis (LTEA) Assay for Insulin Like Growth Factor 1 (IGF1) using HepaRG (AID 2283506)
Summary of the method: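 Cells are thawed, plated and cultured 48 h, then exposed in duplicate to chemical (highest 100 uM, half-log steps, 0.5% DMSO) for another 48 h. Total RNA is analysed by Fluidigm qRT-PCR for IGF1 expression relative to vehicle.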

[5] = read-out: Intercellular Adhesion Molecule 1 (ICAM1), ICAM1 (gene 3383); assay: LTEA_HepaRG_ICAM1: Life Technologies and Expression Analysis (LTEA) Assay for Intercellular Adhesion Molecule 1 (ICAM1) using HepaRG (AID 2283507)
Summary of the method: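 Differentiated HepaRG cells in serum-free induction medium were exposed in duplicate for 48 h to eight half-log concentrations up to 100 uM in 0.5% DMSO. Transcript levels were measured by qRT-PCR normalized to ACTB, GAPDH and POLR2A; bidirectional fits relative to DMSO.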

[6] = read-out: Interleukin 6 (IL6), IL6 (gene 3569); assay: LTEA_HepaRG_IL6: Life Technologies and Expression Analysis (LTEA) Assay for Interleukin 6 (IL6) using HepaRG (AID 2283509)
Summary of the method: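 qRT-PCR read-out of IL6 transcript, normalized to three housekeeping genes, after 48 h chemical exposure of HepaRG cells; 8-point half-log series, top 100 uM, 0.5% DMSO vehicle. Bidirectional curve fitting against DMSO baseline.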

[7] = read-out: Interleukin 6 Receptor (IL6R), IL6R (gene 3570); assay: LTEA_HepaRG_IL6R: Life Technologies and Expression Analysis (LTEA) Assay for Interleukin 6 Receptor (IL6R) using HepaRG (AID 2283510);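 on AC50: TaqMan qRT-PCR signal normalized to ACTB GAPDH and POLR2A housekeeping genes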
Summary of the method: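 Cells were thawed, plated and cultured 48 h, then medium was changed to serum-free induction medium. Chemicals were added in duplicate (100 uM top, half-log steps, 0.5% DMSO) for 48 h. Lysates were analyzed by qRT-PCR for IL6R expression.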

[8] = read-out: Potassium channel subfamily K member 1 (KCNK1), KCNK1 (gene 3775); assay: LTEA_HepaRG_KCNK1: Life Technologies and Expression Analysis (LTEA) Assay for Potassium channel subfamily K member 1 (KCNK1) using HepaRG (AID 2283511)
Summary of the method: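 HepaRG, 48 h exposure, 8-pt half-log series top 100 uM, 0.5% DMSO vehicle, duplicates. Readout: KCNK1 transcript by qRT-PCR (Fluidigm array), housekeeping-normalized; bidirectional curve fit relative to DMSO baseline.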

[9] = read-out: Keratin 19 (KRT19), KRT19 (gene 3880); assay: LTEA_HepaRG_KRT19: Life Technologies and Expression Analysis (LTEA) Assay for Keratin 19 (KRT19) using HepaRG (AID 2283512)
Summary of the method: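 Differentiated human HepaRG cells, plated 48 h, were exposed in duplicate for 48 h in serum-free induction medium to eight half-log concentrations up to 100 uM in 0.5% DMSO. KRT19 mRNA was quantified by qRT-PCR, normalized to ACTB, GAPDH and POLR2A, and fitted bidirectionally versus DMSO.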

[10] = read-out: JUN Transcription Factor, JUN (gene 3725); assay: LTEA_HepaRG_JUN: Life Technologies and Expression Analysis (LTEA) Assay for JUN Transcription Factor using HepaRG (AID 2283513)
Summary of the method: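 Read-out is JUN transcript level by TaqMan qRT-PCR, normalized to ACTB, GAPDH and POLR2A, after 48 h chemical treatment of HepaRG cells. Concentration-response spanned eight half-log points up to 100 uM in 0.5% DMSO.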

[11] = read-out: Lipase C (LIPC), LIPC (gene 3990); assay: LTEA_HepaRG_LIPC: Life Technologies and Expression Analysis (LTEA) Assay for Lipase C (LIPC) using HepaRG (AID 2283514)
Summary of the method: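 HepaRG, 48 h exposure, 8-pt half-log series from 100 uM in 0.5% DMSO, duplicates. Readout: LIPC mRNA by Fluidigm qRT-PCR, housekeeping-normalized (ACTB/GAPDH/POLR2A). Gain or loss fitted bidirectionally against DMSO baseline.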

[12] = read-out: Lipoprotein lipase (LPL), LPL (gene 4023); assay: LTEA_HepaRG_LPL: Life Technologies and Expression Analysis (LTEA) Assay for Lipoprotein lipase (LPL) using HepaRG (AID 2283515)
Summary of the method: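 HepaRG, 48 h exposure, 8-pt half-log dilutions from 100 uM, 0.5% DMSO vehicle, duplicates; qRT-PCR (Fluidigm array) of LPL mRNA vs housekeeping genes; bidirectional curve fit relative to DMSO baseline.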

[13] = read-out: MicroRNA 122 (MIR122), gene 406906; assay: LTEA_HepaRG_MIR122: Life Technologies and Expression Analysis (LTEA) Assay for MicroRNA 122 (MIR122) using HepaRG (AID 2283516); further: the transcript read is the microRNA miR-122
Summary of the method: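 Human liver HepaRG cultures receive test chemicals for 48 h at eight half-log concentrations from 100 uM. Expression is quantified by qRT-PCR with ACTB/GAPDH/POLR2A normalization and fitted bidirectionally against 0.5% DMSO.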

[14] = read-out: matrix metalloproteinase-10 (MMP10), MMP10 (gene 4319); assay: LTEA_HepaRG_MMP10: Life Technologies and Expression Analysis (LTEA) Assay for matrix metalloproteinase-10 (MMP10) using HepaRG (AID 2283517)
Summary of the method: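 Transcript levels come from Fluidigm qRT-PCR normalized to three housekeeping genes, with curves fitted bidirectionally against 0.5% DMSO. Human HepaRG cells were dosed for 48 hours at concentrations up to 100 uM.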

MYC, MYC (gene 4609) = assay: LTEA_HepaRG_MYC: Life Technologies and Expression Analysis (LTEA) Assay for MYC using HepaRG (AID 2283518)
Summary of the method: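 Differentiated human HepaRG cells, plated 48 h then switched to serum-free induction medium, were exposed in duplicate for 48 h to 8-point half-log series up to 100 uM in 0.5% DMSO. MYC mRNA measured by qRT-PCR, normalized to ACTB/GAPDH/POLR2A.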

[15] = read-out: matrix metalloproteinase-3 (MMP3), MMP3 (gene 4314); assay: LTEA_HepaRG_MMP3: Life Technologies and Expression Analysis (LTEA) Assay for matrix metalloproteinase-3 (MMP3) using HepaRG (AID 2283519)
Summary of the method: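 qRT-PCR read-out of MMP3 mRNA (normalised to three housekeeping genes) in HepaRG liver cells after 48 h chemical exposure; 8-point half-log series, top 100 uM, 0.5% DMSO vehicle. Bidirectional curve fitting against DMSO baseline.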

[16] = read-out: Paternally Expressed 10 (PEG10), PEG10 (gene 23089); assay: LTEA_HepaRG_PEG10: Life Technologies and Expression Analysis (LTEA) Assay for Paternally Expressed 10 (PEG10) using HepaRG (AID 2283520);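 on AC50: PEG10 transcript by qRT-PCR normalised to ACTB GAPDH and POLR2A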
Summary of the method: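 Human HepaRG cultures are dosed for 48 h across an eight-point half-log series starting at 100 uM, with 0.5% DMSO as vehicle and baseline. Gain or loss of PEG10 transcript is measured by qRT-PCR and fitted in both directions.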

[17] = read-out: Nuclear factor NF-kappa-B p105 subunit (Homo sapiens) (UniProt P19838); assay: LTEA_HepaRG_NFKB1: Life Technologies and Expression Analysis (LTEA) Assay for Nuclear Factor Kappa B Subunit 1 (NFKB1) using HepaRG (AID 2283521);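 further: TaqMan qRT-PCR transcript normalised to ACTB GAPDH and POLR2A housekeeping genes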
Summary of the method: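 NFKB1 transcript was measured by TaqMan qRT-PCR on Fluidigm arrays, normalised to three housekeeping genes and fitted in both directions against 0.5% DMSO. HepaRG cells were dosed in duplicate for 48 h in serum-free induction medium, eight half-log steps from 100 uM.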

Sequence of Hypoxia-inducible factor 1-alpha (Homo sapiens) (Q16665 whole entry, looked up): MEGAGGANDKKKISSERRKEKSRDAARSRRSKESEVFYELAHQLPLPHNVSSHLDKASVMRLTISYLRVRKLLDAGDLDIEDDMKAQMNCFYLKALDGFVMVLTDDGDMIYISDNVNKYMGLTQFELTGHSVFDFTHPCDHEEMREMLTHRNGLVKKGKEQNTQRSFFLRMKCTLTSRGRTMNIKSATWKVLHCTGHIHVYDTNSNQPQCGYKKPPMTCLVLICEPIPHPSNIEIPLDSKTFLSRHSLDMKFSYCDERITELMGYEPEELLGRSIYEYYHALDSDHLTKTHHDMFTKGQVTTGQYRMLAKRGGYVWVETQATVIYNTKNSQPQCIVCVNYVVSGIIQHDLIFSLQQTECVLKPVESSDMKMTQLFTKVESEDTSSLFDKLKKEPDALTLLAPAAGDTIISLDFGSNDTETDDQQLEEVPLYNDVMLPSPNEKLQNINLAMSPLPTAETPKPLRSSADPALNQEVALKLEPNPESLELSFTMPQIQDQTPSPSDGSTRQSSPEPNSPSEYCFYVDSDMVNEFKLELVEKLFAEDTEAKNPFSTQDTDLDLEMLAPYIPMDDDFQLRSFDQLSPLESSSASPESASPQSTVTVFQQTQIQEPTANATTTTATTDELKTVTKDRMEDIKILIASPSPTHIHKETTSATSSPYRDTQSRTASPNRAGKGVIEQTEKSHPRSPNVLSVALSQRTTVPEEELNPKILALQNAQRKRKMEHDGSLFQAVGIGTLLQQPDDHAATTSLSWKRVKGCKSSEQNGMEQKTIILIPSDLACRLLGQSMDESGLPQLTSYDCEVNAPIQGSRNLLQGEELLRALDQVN
Sequence of Nuclear factor NF-kappa-B p105 subunit (Homo sapiens) (P19838 whole entry, looked up): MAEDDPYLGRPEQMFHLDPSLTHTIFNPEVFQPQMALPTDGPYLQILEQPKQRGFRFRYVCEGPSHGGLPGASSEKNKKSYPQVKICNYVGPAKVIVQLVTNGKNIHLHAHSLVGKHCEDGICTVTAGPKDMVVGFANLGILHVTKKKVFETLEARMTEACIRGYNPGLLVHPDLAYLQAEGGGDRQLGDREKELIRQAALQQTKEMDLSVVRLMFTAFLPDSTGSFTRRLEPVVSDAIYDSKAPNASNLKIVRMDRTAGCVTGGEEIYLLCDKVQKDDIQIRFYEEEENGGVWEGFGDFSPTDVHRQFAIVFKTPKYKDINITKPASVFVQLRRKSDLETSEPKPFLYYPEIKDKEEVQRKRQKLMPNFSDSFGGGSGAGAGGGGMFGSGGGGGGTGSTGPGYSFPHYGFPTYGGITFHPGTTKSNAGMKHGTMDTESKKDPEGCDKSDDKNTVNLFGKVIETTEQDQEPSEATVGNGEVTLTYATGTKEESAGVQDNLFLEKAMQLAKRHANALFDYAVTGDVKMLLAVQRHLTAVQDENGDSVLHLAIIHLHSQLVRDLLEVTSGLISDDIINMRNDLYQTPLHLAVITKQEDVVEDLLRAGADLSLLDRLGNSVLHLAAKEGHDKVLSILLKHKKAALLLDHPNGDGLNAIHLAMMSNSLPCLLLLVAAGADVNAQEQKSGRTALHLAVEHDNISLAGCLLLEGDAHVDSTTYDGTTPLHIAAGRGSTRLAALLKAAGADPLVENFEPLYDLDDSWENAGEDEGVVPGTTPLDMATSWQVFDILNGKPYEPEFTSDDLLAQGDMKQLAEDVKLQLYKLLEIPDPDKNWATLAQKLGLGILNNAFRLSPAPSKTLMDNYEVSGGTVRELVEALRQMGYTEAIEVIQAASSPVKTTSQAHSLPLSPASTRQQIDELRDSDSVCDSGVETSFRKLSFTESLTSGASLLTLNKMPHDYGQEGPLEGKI

CN(C)c1ccc(C(=C2C=CC(=[N+](C)C)C=C2)c2ccc(N(C)C)cc2)cc1
AC50 [1]: 86.5 µM (active) | AC50 [2]: 44.3 µM (active) | AC50 [3]: 3.66 µM (active) | outcome (HGF (gene 3082)): inactive | AC50 [4]: 1.44 µM (active) | AC50 [5]: 73.1 µM (active) | AC50 [6]: 6.98 µM (active) | AC50 [7]: 12.5 µM (active) | AC50 [8]: 5.1 µM (active) | AC50 [9]: 4.74 µM (active) | AC50 [10]: 89.2 µM (active) | AC50 [11]: 3.01 µM (active) | AC50 [12]: 36 µM (active) | AC50 [13]: 6.78 µM (active) | AC50 [14]: 8.54 µM (active) | AC50 (MYC, MYC (gene 4609)): 12 µM (active) | AC50 [15]: 9.34 µM (active) | AC50 [16]: 6.63 µM (active)

CCOC(=O)O[C@H](C)OC(=O)c1ccc2c(c1)cc(C(=O)NC1CCN(C(C)C)CC1)n2Cc1cc(-c2ccc(Cl)s2)on1
outcome [1]: inactive | outcome [2]: inactive | outcome [3]: inactive | outcome (HGF (gene 3082)): inactive | outcome [4]: inactive | outcome [5]: inactive | outcome [6]: inactive | outcome [7]: inactive | outcome [8]: inactive | outcome [9]: inactive | outcome [10]: inactive | outcome [11]: inactive | outcome [12]: inactive | outcome [13]: inactive | outcome [14]: inactive | outcome (MYC, MYC (gene 4609)): inactive | AC50 [15]: 47.2 µM (active) | outcome [16]: inactive | outcome [17]: inactive

OC12N=C(c3ccccc3)SC1Cc1cc(Cl)ccc12 (stereo not given)
outcome [1]: inactive | outcome [2]: inactive | AC50 [3]: 20 µM (active) | outcome (HGF (gene 3082)): inactive | AC50 [4]: 13.3 µM (active) | outcome [5]: inactive | outcome [6]: inactive | AC50 [7]: 1.78 µM (active) | outcome [8]: inactive | AC50 [9]: 16.5 µM (active) | outcome [10]: inactive | AC50 [11]: 17 µM (active) | AC50 [12]: 1.52 µM (active) | AC50 [13]: 12.1 µM (active) | AC50 [14]: 72.8 µM (active) | AC50 (MYC, MYC (gene 4609)): 16.1 µM (active) | outcome [15]: inactive | AC50 [16]: 11.8 µM (active)
